Laboratory results published in PubChem BioAssay (NCATS).
Results filed as inconclusive are left out. Activity calls are given as the source filed them. Unless noted, no rule for the calls is given here.

Legend:
[1] = qHTS profiling for inhibitors of Plasmodium falciparum (HB3) proliferation (AID 743324; active = well fitted curve in the direction sought with a large enough effect; an effect the other way counts as inactive or inconclusive;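 also: 100% = DMSO vehicle wells and 0% = artemisinin-treated control wells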); details: Plasmodium falciparum HB3 blood-stage proliferation; at 28.7 µM (top of the series) unless noted
Procedure, shortened: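 SYBR Green fluorescence (485 ex/535 em) of lysed cultures, incubated overnight at room temperature in the dark, quantifies parasite DNA. Infected erythrocytes at 0.3% parasitemia and 2.5% hematocrit were exposed 72 h; values normalized to DMSO and 0.29 uM artemisinin controls.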

[2] = qHTS profiling of the MIPE4 collection as inhibitors of Plasmodium falciparum (3D7) proliferation (AID 743344);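 also: scaled between DMSO vehicle wells and 0.29 µM artemisinin as full inhibition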; details: P. falciparum 3D7 in erythrocytes, SYBR Green DNA fluorescence, 72 h; at 28.5 µM (top of the series) unless noted
Procedure, shortened: (§1)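 Parasite DNA was quantified by SYBR Green I fluorescence (ex 485, em 535 nm) after overnight lysis in saponin/Triton buffer at room temperature. Cultures at 0.3% parasitemia and 2.5% hematocrit were first exposed to compound for 72 h at 37 C; signals were normalised to artemisinin (0.29 uM) and vehicle wells.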

[3] = qHTS profiling of the MIPE4 collection as inhibitors of Plasmodium falciparum (DD2) proliferation (AID 743345); details: P. falciparum Dd2 in erythrocytes, SYBR Green DNA, 72 h; at 28.5 µM (top of the series) unless noted
Procedure, shortened: as §1

[4] = qHTS profiling of the MIPE4 collection as inhibitors of Plasmodium falciparum (DD2) proliferation (Rep 2) (AID 743346); details: P. falciparum Dd2 in erythrocytes, SYBR Green DNA, 72 h; at 28.5 µM (top of the series) unless noted
Procedure, shortened: as §1

[5] = qHTS profiling of the MIPE4 collection as inhibitors of Plasmodium falciparum (HB3) proliferation (AID 743347);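 also: plate controls were DMSO vehicle wells for no effect and artemisinin wells for full effect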; details: P. falciparum HB3 in erythrocytes, SYBR Green DNA, 72 h; at 28.5 µM (top of the series) unless noted
Procedure, shortened: as §1

[6] = High-throughput drug toxicity screening in the BPDCN cell line Gen2.2 (AID 1224824); details: Gen2.2 BPDCN cells; at 45.8 µM (top of the series) unless noted;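 also: cells exposed to compounds for 48 h before reading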
Procedure, shortened: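 CellTiter-Glo luminescence read after 48 h compound exposure at 37 C defines viability; percent activity set with DMSO as 100% and bortezomib (9.2 uM final) as 0%. 500 exponentially growing cells per well, RPMI plus 10% FBS.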

[7] = High-throughput drug toxicity screening in the BPDCN cell line Cal-1 (AID 1224825); details: Cal-1 BPDCN cell viability, qHTS; at 45.8 µM (top of the series) unless noted
Procedure, shortened: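 Viability of the BPDCN line Cal-1 is measured as ATP-based luminescence (CellTiter-Glo) following 48 h incubation with compounds. Percent activity uses DMSO-treated wells as 100% and 9.2 uM bortezomib as 0%.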

[8] = qHTS assay for measurement of the activity of small molecule inhibitors on Zika virus induced Caspase-3 activity in human iPSC derived neural progenitor cells (hNPCs) (AID 1224857; active = well fitted curve in the direction sought with a large enough effect; an effect the other way counts as inactive or inconclusive; also: nearly all actives have a fitted effect of over 65% in size; also: potency is read from the fitted curve at half-maximal effect)
Procedure, shortened: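 Zika virus (2 FFU/cell) infection of human iPSC-derived NPCs, 6 h, following 1 h compound preincubation. Read-out: Caspase-Glo 3/7 luminescence.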

[9] = qHTS Screen of the MIPE 4.0 Collection Against Ewings Sarcoma (RDES) (AID 1259252; active = well fitted curve in the direction sought with a large enough effect; an effect the other way counts as inactive or inconclusive; also: nearly all actives have a fitted effect of over 35% in size; also: potency is read from the fitted curve at half-maximal effect)
Procedure, shortened: (§2)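 Compound titrations go onto adherent log-phase cells 4 h after seeding, incubate 48 h at 37C, then CellTiter-Glo luminescence reports viability relative to DMSO and cell-free controls.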

[10] = qHTS Screen of the MIPE 4.0 Collection Against Ewings Sarcoma (TC71) (AID 1259253; active = well fitted curve in the direction sought with a large enough effect; an effect the other way counts as inactive or inconclusive; also: nearly all actives have a fitted effect of over 40% in size; also: potency is read from the fitted curve at half-maximal effect)
Procedure, shortened: as §2

[11] = qHTS Screen of the MIPE 4.0 Collection Against Ewings Sarcoma (TC32) (AID 1259256; active = well fitted curve in the direction sought with a large enough effect; an effect the other way counts as inactive or inconclusive; also: nearly all actives have a fitted effect of over 45% in size; also: potency is read from the fitted curve at half-maximal effect)
Procedure, shortened: as §2

[12] = Identifying Small Molecule Inhibitors of Pancreatic Cancer Stem Cells (A2780, Spheroid) (AID 1259357; active = well fitted curve in the direction sought with a large enough effect; an effect the other way counts as inactive or inconclusive;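 also: spheroids pre-formed over 14 days in stem cell medium on hydrogel; compound exposure lasted 48 h before the ATP luminescence read; 100% = DMSO treated cells and 0% = wells without cells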); details: Potency: A2780 spheroid viability
Procedure, shortened: (§3)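 Adherent (2D) versus sphere (3D) formats; spheres generated 14 d in SCM beforehand. Compound transferred by pin tool after 4 h, 48 h incubation, CellTiter-Glo endpoint.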

[13] = Identifying Small Molecule Inhibitors of Pancreatic Cancer Stem Cells (Panc1, Spheroid) (AID 1259359; active = well fitted curve in the direction sought with a large enough effect; an effect the other way counts as inactive or inconclusive;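 also: potency is read from the fitted curve at half-maximal effect; compound exposure lasted 48 h before reading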)
Procedure, shortened: (§4)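 Viability is scored by CellTiter-Glo luminescence 48 h after dosing, expressed as percent activity against vehicle and no-cell references. Spheroid formats rely on cells cultured 14 days in stem cell media beforehand.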

[14] = Identifying Small Molecule Inhibitors of Pancreatic Cancer Stem Cells (SN12C, Spheroid) (AID 1259360; active = well fitted curve in the direction sought with a large enough effect; an effect the other way counts as inactive or inconclusive; also: potency is read from the fitted curve at half-maximal effect); details: Potency: SN12C spheroid viability
Procedure, shortened: as §3

[15] = Identifying Small Molecule Inhibitors of Pancreatic Cancer Stem Cells (A278, Adherent) (AID 1259361; active = well fitted curve in the direction sought with a large enough effect; an effect the other way counts as inactive or inconclusive; also: nearly all actives have a fitted effect of over 35% in size)
Procedure, shortened: as §4

[16] = qHTS Screen of the MIPE 4.0 Collection Against Ewings Sarcoma (EW8) (AID 1259255; active = well fitted curve in the direction sought with a large enough effect; an effect the other way counts as inactive or inconclusive; also: nearly all actives have a fitted effect of over 35% in size; also: potency is read from the fitted curve at half-maximal effect;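 as to viability: 100% = DMSO-treated cells and 0% = medium-only wells without cells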)
Procedure, shortened: as §2

[17] = qHTS assay for measurement of the activity of small molecule inhibitors on Zika virus induced Caspase-3 activity in human astrocytoma cells (AID 1224859; active = well fitted curve in the direction sought with a large enough effect; an effect the other way counts as inactive or inconclusive;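 also: plate controls were ZIKV-infected untreated cells for no effect and uninfected cells for full effect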)
Procedure, shortened: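 Caspase activation in ZIKV-infected SNB-19 cells (2 FFU/cell, 6 h) measured by Caspase-Glo 3/7 luminescence after 30 min RT; compound pre-incubated 1 h; normalised to uninfected and infected controls.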

Row | Compound | remaining proliferation (% of control), lower = more inhibition [1] | parasite growth, % of DMSO control [2] [%] | parasite growth remaining, % of DMSO control (lower = more inhibition) [3] [%] | parasite growth, % of control (lower = inhibition) [4] [%] | growth, % of control [5] [%] | cell viability, % of control (lower = more cytotoxic) [6] [%] | viability (% of control) [7] [%] | Potency [8] | Potency [9] | Potency [10] | Potency [11] | Potency [12] | Potency [13] | Potency [14] | IC50 (viability decrease) [15] | Potency [16] | Potency [17]
1 | COc1cc([C@@H]2c3cc4c(cc3[C@@H](O[C@@H]3O[C@@H]5CO[C@@H](C)O[C@@H]5[C@H](O)[C@@H]3O)[C@H]3COC(=O)[C@H]23)OCO4)cc(OC)c1O | 11.4% [at 9.63 µM] | 10.3 | 11 | 140 | 4.48 | 57.1 | 8.03 | inactive | 1.05 µM (active) | 0.59 µM (active) | inactive | – | – | – | – | – | –
2 | CC1=C[C@@H]2[C@@H]([C@@H](O)C[C@@]3(C)[C@H]2C[C@@H](C)[C@]3(O)C(=O)CO)[C@@]2(C)Cc3cnn(-c4ccccc4)c3C=C12 | 0.0764% | 33.4 | 8.93 | 46.9 | 11.6 | 24.4 | 32.5 | inactive | 23.5 µM (active) | – | 23.5 µM (active) | inactive | 20.9 µM (active) | 26.4 µM (active) | 20.9 µM (active) | – | –
3 | CNC1[C@H](O)C(O[C@@H]2C(O)C(O[C@H]3O[C@H]([C@@H](C)NC)CC[C@H]3N)[C@@H](N)C[C@H]2N)OC[C@]1(C)O (some centres not stated) | – | – | – | – | 99.6 | 116 | 101 | 18.7 µM (active) | inactive | inactive | inactive | – | – | – | – | inactive | –
4 | CN1CC(=O)NC1=NC(=O)Nc1cccc(Cl)c1 | – | 78.1 | 83.9 | 23.4 | 98.8 | 3.29 | 31.9 | inactive | inactive | – | inactive | – | – | – | – | inactive | –
5 | CCOC(=O)[C@H]1O[C@H]1C(=O)N[C@@H](CC(C)C)C(=O)NCCC(C)C | – | 15.6 | 12.9 | – | – | 74.8 | 95 | inactive | inactive | 2.96 µM (active) | 18.7 µM (active) | – | – | – | – | – | –
6 | CNC(=O)c1cc(COc2nnc(Nc3ccc(Cl)cc3)c3ccoc23)ccn1 | 28.7% | 40.5 | 79.6 | 52.9 | 48.2 | 159 | 92.9 | inactive | – | inactive | – | inactive | – | – | – | – | inactive
7 | O=C(O)Cc1cccc(OCCCN(Cc2cccc(C(F)(F)F)c2Cl)CC(c2ccccc2)c2ccccc2)c1 | 5.3% | 20.8 | 42.2 | 18.9 | 15.4 | 170 | 117 | inactive | – | 20.9 µM (active) | 20.9 µM (active) | – | – | – | – | – | inactive
8 | c1ccc(-c2oc3ncnc(NC[C@@H]4CCCO4)c3c2-c2ccccc2)cc1 | – | 36.2 | 72.4 | 41.6 | – | 343 | 42.1 | inactive | – | 23.5 µM (active) | 20.9 µM (active) | – | – | – | – | 18.7 µM (active) | –
